# In the supplement of paper PMC6555819:
# Tests used:
# Test in all cases: PBM binding z-score (relative to random genomic background probes); higher = stronger binding; sequences stand for … in GC…GCGATTGACAGCGTAGAATGAAGG
# [1] = system: FXR:RXRa (NR concentration 270 nM, RXRa partner concentration 90 nM)
# Procedure, shortened: (§1)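 Ligand-free nuclear receptor dimers were bound for 1 h to custom Agilent 4×180K protein-binding microarrays. Detection used antibodies against each partner (one per run). Binding z-scores rest on regression-normalized fluorescence, with random background probes as the reference.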
# [2] = system: LXRa:RXRa (NR concentration 270 nM, RXRa partner concentration 90 nM)
# Procedure, shortened: as §1
# [3] = system: LXRa homodimer (NR concentration 270 nM)
# Procedure, shortened: as §1
# [4] = system: LXRb:RXRa (NR concentration 270 nM, RXRa partner concentration 90 nM)
# Procedure, shortened: as §1
# [5] = system: PPARa:RXRa (NR concentration 270 nM, RXRa partner concentration 90 nM)
# Procedure, shortened: as §1
# [6] = system: PPARg:RXRa (NR concentration 180 nM, RXRa partner concentration 90 nM)
# Procedure, shortened: as §1
# [7] = system: PPARg:RXRa 270nM:90nM, anti-RXR (NR concentration 270 nM, RXRa partner concentration 90 nM)
# Procedure, shortened: as §1
# [8] = system: PPARg:RXRa 30nM:10nM, anti-RXR (NR concentration 30 nM, RXRa partner concentration 10 nM)
# Procedure, shortened: as §1
# [9] = system: PPARg:RXRa 90nM:30nM, anti-RXR (NR concentration 90 nM, RXRa partner concentration 30 nM)
# Procedure, shortened: as §1
# [10] = system: PPARg:RXRa DBDmut IVT, anti-RXR (DBD mutation: RXRa K156A/R161A, NR concentration 270 nM, RXRa partner concentration 90 nM)
# Procedure, shortened: as §1
# [11] = system: PPARg:RXRa IVT, anti-PPARg (NR concentration 270 nM, RXRa partner concentration 90 nM)
# Procedure, shortened: as §1
# [12] = system: PPARg homodimer (NR concentration 180 nM)
# Procedure, shortened: as §1
# [13] = system: PXR:RXRa (NR concentration 270 nM, RXRa partner concentration 90 nM)
# Procedure, shortened: as §1
# [14] = system: PXR homodimer (NR concentration 270 nM)
# Procedure, shortened: as §1
# [15] = system: RARa:RXR (NR concentration 270 nM, RXRa partner concentration 90 nM)
# Procedure, shortened: as §1
# [16] = system: RARa homodimer (NR concentration 270 nM)
# Procedure, shortened: as §1
# [17] = system: RARb:RXRa (NR concentration 270 nM, RXRa partner concentration 90 nM)
# Procedure, shortened: as §1
Sequence,PBM binding z-score [1],PBM binding z-score [2],PBM binding z-score [3],PBM binding z-score [4],PBM binding z-score [5],PBM binding z-score [6],PBM binding z-score [7],PBM binding z-score [8],PBM binding z-score [9],PBM binding z-score [10],PBM binding z-score [11],PBM binding z-score [12],PBM binding z-score [13],PBM binding z-score [14],PBM binding z-score [15],PBM binding z-score [16],PBM binding z-score [17]
CTAAGTAGGTTAAGGGGGTCATTCAGTTTGAAAG,5.01,4.96,3.1,6.08,6.01,8.37,7.83,6.33,8.16,7.83,7.65,3.59,5.74,11.4,5.63,1.86,3.43
CCGAGTAGGTTACGAGAGGGCATTCAGTGCGAAT,1.04,7.41,2.68,5.96,2.19,1.48,1.64,-0.24,0.958,4.61,3.37,2.29,5.07,6.97,2.08,-0.345,1.66
CCGAGTAGGTTACGATGGGGCATTCAGTGCGAAT,0.181,6.63,-0.148,3.71,1.42,0.775,1.01,-0.257,0.557,4.25,3.03,-0.0463,0.69,0.101,0.251,-0.659,1.03
TCGAGTACGTTACGGGGGCATTCAGGGATGAAGA,2.24,1.79,-0.186,3.82,2.44,0.609,1.72,1.42,1.85,1.28,2.5,0.453,2.92,1.24,1.86,0.239,1.38
CCGAGTAGGTTACGAGGGTGCATTCAGTGCGAAT,0.536,5.55,-0.00974,2.43,1.8,1.46,1.92,0.234,1.13,4.66,3.87,0.357,4.47,4.3,0.897,-0.753,1.13
CCGAGTTGGTTACGAGGGGGCATTCAGTGCGAAT,1.35,3.69,1.21,4.27,2.31,-0.0841,0.784,-0.706,0.481,0.938,1.51,1.98,3.41,7.65,2.14,0.677,1.31
CTATGTAGGTTAAGGGCGTCATTCAGTTTGAAAG,0.15,0.294,-0.263,0.367,3.53,5.29,5.64,3.36,5.17,7.33,6.94,1.62,0.377,0.443,0.584,-0.284,1.27
CCGAGTAGGTTACGAGGGGGCATTCTGTGCGAAT,2.88,7.2,1.77,6.24,3.38,2.22,3.46,0.457,2.35,4.91,4.3,2.19,4.42,1.05,3.12,0.262,2.01
CCTAGTAGGTTACGAGGGGGCATTCAGTGCGAAT,3.31,7.55,1.8,6.51,4.13,5.11,5.4,2.24,4.28,6.21,6.3,3.88,5.02,6.19,2.97,1.46,2.32
TCGAGTAGGTTACGGGGGAATTCAGGGATGAAGA,0.979,1.58,0.0777,2.86,2.8,3.75,4.02,2.24,3.53,4.46,4.91,1.34,1.33,0.36,1.17,-0.238,1.62
CCGAGTAGGTTACGAGGGGGCATTCAGTGCGAAT,2.35,6.98,1.84,6.35,3.42,2.22,3.3,1.24,2.55,4.8,4.49,2.04,5.02,6.02,3.43,0.391,2.2
CCGAGTAGGTAACGAGGGGGCATTCAGTGCGAAT,1.91,5.77,0.734,4.7,2.83,1.05,2.41,0.082,1.9,3.83,3.65,0.975,3.42,4.31,2.24,0.592,1.31
CTATGTAGGTTAAGCGGGTCATTCAGTTTGAAAG,2.56,2.59,0.655,2.56,4.84,5.97,5.57,2.6,4.53,7.52,7.09,2.08,3.8,8.04,3.31,0.415,2.16
CCGAGTAGGTTACGAGGGGGCGTTCAGTGCGAAT,1.13,6.33,0.912,5.52,3.11,2,3.17,0.694,2.26,5,4.63,1.55,4.3,3.24,2.59,0.353,1.72
TCGAGTAGGTAACGGGGGCATTCAGGGATGAAGA,1.53,1.83,0.159,4.16,3.41,4.6,4.51,2.68,3.8,4.46,5.38,1.54,2.44,1.58,2.48,0.232,1.74
CCGAGTAGGTTACGAGGGGGGATTCAGTGCGAAT,2.34,3.82,0.79,5.43,2.99,2.52,3.71,1.57,3.4,5.06,4.91,2,3.27,2.11,2.61,0.858,1.84
TCGAGTAGGTTACGGGGCCATTCAGGGATGAAGA,0.993,0.505,-0.236,0.939,2.58,3.24,3.52,1.65,2.58,3.76,4.63,0.412,0.639,-0.128,0.892,-0.208,1.44
CTATGTAGGTTAAGGGGGTCCTTCAGTTTGAAAG,1.09,1.76,0.414,3.75,4.29,6.59,6.57,4.47,6.41,7.26,6.7,1.58,2.33,1.68,1.92,0.652,1.67
CCGAGTAGGTTACGAGGGGGCATTCAATGCGAAT,2.32,7.34,1.1,6.15,3.62,2.64,3.7,1.21,2.45,4.67,4.57,2.11,4.33,0.729,3.11,0.217,2.14
CTCTGTAGGTTAAGGGGGTCATTCAGTTTGAAAG,5.36,5.1,3.51,6.33,5.68,6.59,6.91,4.4,6.57,5.92,6.03,3.78,6.17,12,6.17,1.78,3.6
CTATGTAGGTTAAGGGGGTCTTTCAGTTTGAAAG,0.885,1.5,0.399,3.78,4.64,7.24,7.16,4.5,6.8,7.13,7.07,2.14,2.15,1.64,1.84,0.701,1.89
CTATGTAGGTTAAGGTGGTCATTCAGTTTGAAAG,1.04,1.15,0.413,1.09,3.64,5.35,4.98,2.07,4.28,7.1,7,1.36,0.913,0.758,0.941,0.483,1.53
TTGAGTAGGTTACGGGGGCATTCAGGGATGAAGA,3.06,3.3,1.18,5.2,4.63,7.11,6.44,4.81,5.83,6.29,6.86,5.24,3.31,3.21,3.81,2.56,2.9
CCGAGTAGGTTACGTGGGGGCATTCAGTGCGAAT,2.27,7.98,1.53,6.74,3.6,1.87,3.65,0.89,2.73,4.47,4.6,0.555,5.23,6.32,2.42,0.183,2.09
CTATGTAGGTTAAGGGGGTCGTTCAGTTTGAAAG,2.32,2.72,0.932,5.37,5.33,7.56,7.03,4.96,6.85,7.46,7.3,2.23,3.86,6.99,3.39,1.49,2.37
CCGAGTAGGCTACGAGGGGGCATTCAGTGCGAAT,0.473,3.15,0.222,3.4,1.72,0.0175,1.1,-0.389,0.48,2.33,1.4,0.546,2.05,3.02,1.31,-0.663,0.81
CTATGTAGGTTAAGGGGGTCATTCGGTTTGAAAG,5.21,4.84,2.94,6.16,6.15,8.47,7.83,6.21,7.86,6.81,7.73,4.23,5.97,12.4,6.04,1.33,3.54
CTATGTAAGTTAAGGGGGTCATTCAGTTTGAAAG,4.5,4.34,2.4,6.24,5.31,3.92,5.21,2.84,4.55,3.56,5.22,3.28,5.6,10.3,5.28,2.58,3.35
